Rows were chosen to be rich in hits. Some 19% of all compounds tested hit in one or more screens of this group.
Chronic BCR inh = chronic active BCR signaling inhibition; ABC-DLBCL IkBa-CBG/CBR reporter, luminescence ratio, 4 h; Potency, µM (highest dose often 46.1 µM), usual class: inhibitors; hit rate 0.05% among 340,000; active = well fitted inhibition curve with a large enough effect in the signal ratio, with a control signal flat, not every such curve was filed as active; inconclusive = small, poorly fitted or top-dose-only effect, or effect the other way, or a change in a side signal; the % refers to the signal ratio
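TMD8 human ABC-DLBCL cells with doxycycline-inducible IκBα–green luciferase fusion and unfused red luciferase, in 0.5% FBS medium; compounds up to 46 uM, 4 h at 37C. Green/red luminescence ratio, filter-overlap corrected, fitted to concentration-response curves.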
MCF10A rerep = DNA re-replication induction in MCF 10a cells; Potency, µM (highest dose often 46.1 µM), actives largely listed as activators; MCF 10A DNA re-replication, Hoechst nuclear intensity, 48 h; hit rate 2.9% among 350,000; also: nearly all actives have a fitted effect of over 50% in size
DT40 TDP1 no CPT = qHTS for Inhibitors of human tyrosyl-DNA phosphodiesterase 1 (TDP1): qHTS in cells in absence of CPT; DT40 Tdp1-/- hTDP1 cells, no CPT, ATP luminescence, 48 h; hit rate 15% among 420,000; Potency, µM (titrated, usually from 46.2 µM), most hits filed as inhibitors; also: nearly all actives have a fitted effect of over 55% in size
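Growth of hTDP1-complemented DT40 Tdp1-knockout cells is measured by ATP luminescence after at least 48 hr compound exposure at 37 °C, with DMSO substituting for the 20 nM CPT used in the parallel screen.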
SW480 rerep = induces DNA re-replication in SW480 colon adenocarcinoma cells; SW480 DNA re-replication, Hoechst DNA content imaging, 48 h; Potency, µM (highest dose often 46.1 µM), usual class: activators; hit rate 1.8% among 340,000; also: nearly all actives have a fitted effect of over 55% in size
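Readout is total intensity of Hoechst-stained nuclei, excited at 405 nm and collected at 500-530 nm. Compound treatment lasted 48 hr at 37 C in 5% CO2 before staining.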
TDP1 cell CPT = growth inhibition of DT40 Tdp1-/-;hTDP1 cells with camptothecin (screen for TDP1 inhibitors); Potency, µM (highest dose often 46.2 µM), usual class: inhibitors; hit rate 12% among 420,000; AID 686979; chicken DT40 Tdp1-/-;hTDP1 cells + 20 nM CPT, ATP luminescence, 48 h; also: nearly all actives have a fitted effect of over 55% in size
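Chicken DT40 Tdp1-/- cells stably complemented with human TDP1 were seeded at 400 cells/well in medium containing 20 nM camptothecin, exposed to pin-transferred compounds, and grown at 37 °C for at least 48 hr. Viability was read as ATP luminescence.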
IL-1B inflam inh = inflammasome signaling inhibition, IL-1 beta readout. THP-1 LPS/ATP IL-1B secretion, AlphaLISA, 16 h; active compounds read low. activity change, % at 57.5 µM. hit rate 4.7% among 360,000; in the data active = activity change below about -50%; inconclusive = mostly about -30% to -49%
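Secreted IL-1B measured by AlphaLISA bead assay after 16 h compound exposure of THP-1 cells; compounds (final up to 57.5 uM) added 1 h before LPS (250 ng/mL) and ATP (1.25 mM) stimulation; lower signal means less secretion.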
Large screens that a line does not name were inactive. Unless noted, calls follow the shape of the dose curve; as a rule, active = well fitted curve in the direction sought with a large enough effect; inconclusive = small, poorly fitted or top-dose-only effect, or another doubt; inactive = no such curve, though single readings can be large; an effect the other way counts as inactive or inconclusive.

CC1C/C(=C/c2cccn2C)C(=O)/C(=C/c2cccn2C)C1 (configuration not stated)	Chronic BCR inh inconclusive, MCF10A rerep 4.6µM, DT40 TDP1 no CPT 23µM, SW480 rerep inconclusive, TDP1 cell CPT 23µM
Cc1ccc(CNC(=O)C2CCCN(S(=O)(=O)c3cn(C)cn3)C2)cc1 (configuration not stated)	none (no result: Chronic BCR inh, MCF10A rerep, SW480 rerep, IL-1B inflam inh)
CN(C)C(=O)CCc1ccc2c3c([nH]c2c1)[C@]1(C)[C@@H](C(=O)N2CCCCC2)C[C@H](CC(=O)NC(C)(C)C)C(=O)N1CC3	DT40 TDP1 no CPT inconclusive, SW480 rerep inconclusive, TDP1 cell CPT inconclusive
O=C(CCN1CCOCC1)N1CCCC(Nc2cccc(F)c2)C1 (configuration not stated)	none
COc1ccccc1N1CCN(c2ncnc3sc(C(=O)NCC4CCCO4)c(C)c23)CC1 (configuration not stated)	DT40 TDP1 no CPT 13µM, TDP1 cell CPT inconclusive
COc1cc(C(=O)Nc2ccc3nc(N4CCOCC4)sc3c2)cc(OC)c1OC	DT40 TDP1 no CPT inconclusive, TDP1 cell CPT inconclusive
COc1ccc(-c2ccc(C(=O)Nc3cccc(Oc4ccccc4)c3)c3occc23)c(C)c1	DT40 TDP1 no CPT 16µM, TDP1 cell CPT 23µM (no result: Chronic BCR inh, MCF10A rerep, SW480 rerep)
CCOc1cc(/C=C2/C(=N)N3C(=NC2=O)SN=C3S(C)(=O)=O)ccc1OS(=O)(=O)c1ccccc1	MCF10A rerep inconclusive, DT40 TDP1 no CPT 21µM, TDP1 cell CPT inconclusive
CC(C)C[C@H](NC(=O)c1nc[nH]c1C(=O)N[C@@H](CC(C)C)C(=O)OC(C)(C)C)C(=O)OC(C)(C)C	MCF10A rerep inconclusive, DT40 TDP1 no CPT inconclusive, SW480 rerep inconclusive, TDP1 cell CPT 23µM, IL-1B inflam inh inconclusive
COc1ccc(Cc2nnc(SCC(=O)Nc3cc(Cl)ccc3C)[nH]c2=O)cc1	DT40 TDP1 no CPT inconclusive
CCc1ccc2[nH]c(=O)c(CN(Cc3ccccc3)Cc3nnnn3Cc3ccco3)cc2c1	Chronic BCR inh inconclusive, DT40 TDP1 no CPT 16µM, SW480 rerep inconclusive, TDP1 cell CPT inconclusive, IL-1B inflam inh -54
Cc1ccc(-c2noc(CN(C3CCCCC3)S(=O)(=O)c3ccc(Cl)cc3)n2)cc1	DT40 TDP1 no CPT inconclusive, TDP1 cell CPT 26µM (no result: Chronic BCR inh, MCF10A rerep, SW480 rerep, IL-1B inflam inh)
O=C(NCc1cccnc1)C1CC(c2cccc(Br)c2)=NO1 (configuration not stated)	MCF10A rerep 5.8µM, DT40 TDP1 no CPT inconclusive, SW480 rerep inconclusive, TDP1 cell CPT inconclusive
Cc1nc(-c2ccc(Cl)cc2)sc1C1(C)CC(c2ccc(F)cc2)=NO1 (configuration not stated)	MCF10A rerep 10µM
Cc1csc(SC(C)c2nc3scc(-c4ccccc4)c3c(=O)[nH]2)n1 (configuration not stated)	Chronic BCR inh inconclusive, MCF10A rerep inconclusive, DT40 TDP1 no CPT 21µM, TDP1 cell CPT inconclusive
CCNC(=S)NC1CC2CCCC(C1)N2CCc1ccccc1 (configuration not stated)	MCF10A rerep 0.73µM, SW480 rerep inconclusive, IL-1B inflam inh inconclusive
COc1ccc(NS(=O)(=O)c2cccc(C(=O)N3CCCCCC3)c2)cc1	none
COC(=O)c1ccc(C(C(=O)NCc2ccccc2)N(Cc2ccco2)C(=O)c2cnccn2)cc1 (configuration not stated)	MCF10A rerep inconclusive, IL-1B inflam inh -59.2
CCOC(=O)Cn1nc(NC(=O)COc2ccc(F)cc2)cc1C	none
O=c1c(-c2nnc(SCc3ccc(Cl)c(Cl)c3)o2)cccn1Cc1ccccc1	DT40 TDP1 no CPT 21µM, TDP1 cell CPT inconclusive
COCC1CCN(Cc2cn[nH]c2-c2cc3ccccc3o2)C1 (configuration not stated)	none
COCCCNC(=O)c1ccc(Cn2c(=O)c3ccccc3n(Cc3ccccc3C)c2=O)cc1	DT40 TDP1 no CPT inconclusive, TDP1 cell CPT inconclusive
Cc1cccc(Nc2ccc(C(=O)N3CCOCC3)cn2)c1	Chronic BCR inh inconclusive
O=C(Nc1ccc(C(=O)N2CCCCC2)cc1)c1ccccc1	none (no result: Chronic BCR inh)
COc1cc(NC(=O)Cn2c(-c3ccccc3)cc(C(C)=O)c2C)cc(OC)c1	Chronic BCR inh inconclusive, DT40 TDP1 no CPT 16µM, TDP1 cell CPT 21µM (no result: MCF10A rerep, SW480 rerep, IL-1B inflam inh)
Cc1cc([N+](=O)[O-])nn1CC(=O)N/N=C/c1ccccc1O	DT40 TDP1 no CPT 18µM, SW480 rerep inconclusive, TDP1 cell CPT 8.2µM
CN(C(=O)c1ccc(NC(=O)Cc2cccc(NC(=O)C3CCCN(C(=O)CCc4ccccc4)C3)c2)cc1)C1CCCC1 (configuration not stated)	MCF10A rerep inconclusive, DT40 TDP1 no CPT inconclusive, TDP1 cell CPT 29µM
CC(C)CCNC(=O)C1CC(c2ccccc2C(F)(F)F)=NO1 (configuration not stated)	none
CCOc1ccc2cc(C3CC(c4ccco4)=NN3S(=O)(=O)c3ccccc3)c(Cl)nc2c1 (configuration not stated)	DT40 TDP1 no CPT inconclusive, TDP1 cell CPT inconclusive
COC(=O)Cn1c(=O)c2c(nc3n2CCN3c2ccc(F)cc2)n(C)c1=O	none (no result: Chronic BCR inh, MCF10A rerep, SW480 rerep, IL-1B inflam inh)
CCCCN(C=O)c1c(CC)nc2ccc(C(=O)NCCc3ccccn3)cn12	none (no result: Chronic BCR inh, MCF10A rerep, SW480 rerep)
O=S(=O)(NN=C1CCCCCC1)c1ccccc1	none
COc1ccc(S(=O)(=O)N(CC(=O)N2CCN(c3ccccc3OC)CC2)c2ccccc2)cc1	DT40 TDP1 no CPT 12µM, TDP1 cell CPT 21µM
CCOC(=O)Cn1ccc(NC(=O)c2ccc3c(c2)OCO3)n1	Chronic BCR inh inconclusive, DT40 TDP1 no CPT inconclusive, TDP1 cell CPT inconclusive, IL-1B inflam inh -95
CCNC(=S)NNc1nncc2ccccc12	Chronic BCR inh inconclusive, DT40 TDP1 no CPT inconclusive, TDP1 cell CPT inconclusive
O=C(O)CCn1cnc2onc(-c3cc(F)cc(F)c3)c2c1=O	none (no result: Chronic BCR inh, MCF10A rerep, SW480 rerep, IL-1B inflam inh)
CSc1ccc(S(=O)(=O)N2CCC(C(=O)NCC3CCCO3)CC2)cc1 (configuration not stated)	MCF10A rerep inconclusive
COc1ccc(OCC(=O)OCC(=O)Nc2ccc3[nH]c(=O)[nH]c3c2)cc1	none
CN(CCOc1ccccc1)C(=O)c1cc(S(=O)(=O)N2CCOCC2)ccc1Cl	DT40 TDP1 no CPT inconclusive
CCN(Cc1ccccc1)Cc1c(O)ccc2c(=O)c(-c3ccccc3OC)c(C(F)(F)F)oc12	DT40 TDP1 no CPT 25.9µM, TDP1 cell CPT inconclusive (no result: Chronic BCR inh, MCF10A rerep, SW480 rerep, IL-1B inflam inh)

Bioassay records deposited in PubChem BioAssay by National Center for Advancing Translational Sciences (NCATS).
